Experimental data taken from PubChem BioAssay AID2314 (National Center for Advancing Translational Sciences (NCATS), 2010).
About 37,000 (12%) of roughly 300,000 compounds were called active. Rule as the data show it: active = max response mostly above about 13% (no sharp cut-off); inactive = mostly below about 14%. What follows is part of a selection rich in actives, with near analogues and random picks from the rest.

assay: Cycloheximide Counterscreen for Small Molecule Inhibitors of Shiga Toxin; details: cell reporter, cycloheximide protein synthesis inhibition counterscreen; active compounds read high; also: read at 38.3 µM for the half of the compounds with a filed dose; 0% is about no effect

Question: For `COc1ccc(C(=O)Nc2ccccc2C(=O)N/N=C/c2ccc(O)c(OC)c2)cc1`, which max response is on record?
Answer: The max response was -7.9% (inactive).

Question: Which max response does the source give for `O=C1C(=O)N(CC2COc3ccccc3O2)c2ccccc21` (stereo unspecified) here?
Answer: The max response was -1.34% (inactive).

Question: Which max response does the source give for `Cc1cccc(NC(=O)Nc2nnc(-c3ccccc3)o2)c1` here?
Answer: The max response was 2.04% (inactive).

Question: With `O=C(N/N=C/c1ccoc1)c1ccc(Cl)cc1Cl` as the compound, how does the max response read?
Answer: The max response was 28.2% (active).

Question: With `COc1ccccc1/C=C1\SC(=O)N(CCC(=O)N(C)C2CCS(=O)(=O)C2)C1=O` (stereo unspecified) as the compound, how does the max response read?
Answer: Its max response is 7.79% (inactive).

Question: Which max response does the source give for `Cc1ccc(CSc2nsc(C)c2C#N)cc1` here?
Answer: Its max response is 22% (active).

Question: For `Cc1cc(C)c(OCC(=O)N/N=C/c2ccco2)c(C)c1`, which max response is on record?
Answer: Its max response is -3.21% (inactive).

Question: For `N/C(=N\OC(=O)Nc1ccccc1)c1ccno1`, which max response is on record?
Answer: Its max response is 24.5% (active).

Question: With `COC(=O)C1(C)CC1(c1ccccc1)c1ccccc1` (stereo unspecified) as the compound, how does the max response read?
Answer: The max response was -2.76% (inactive).

Question: For `O=C(Nc1ccc(NC(=O)c2ccco2)c(Cl)c1)c1cccc([N+](=O)[O-])c1`, which max response is on record?
Answer: The max response was 5.37% (inactive).

Question: Which max response does the source give for `CCn1c(C)c(C)c2cc(C(=O)N3CCN(c4cccc(C)c4C)CC3)ccc21` here?
Answer: The max response was -3.95% (inactive).

Question: For `CCOCc1nnc(NC(=O)CCC2CCCCC2)s1`, which max response is on record?
Answer: Its max response is 9.52% (inactive).

Question: Which max response does the source give for `O=c1c(Cl)c(NC2CC2)cnn1-c1ccccc1` here?
Answer: The max response was 31.2% (active).

Question: For `COc1ccc(C2NC(=S)NC3=C2CCc2ccccc23)cc1OC` (stereo unspecified), which max response is on record?
Answer: Its max response is 6.79% (inactive).

Question: With `N#CCOc1ccc(C2=NO[C@@H]3[C@@H]4C[C@@H]([C@H]5C(=O)N(c6ccc7c(c6)OCO7)C(=O)[C@@H]45)[C@H]23)cc1` as the compound, how does the max response read?
Answer: The max response was -3.49% (inactive).

Question: For `C=Cc1ccc(C(=O)N2CCCC(CCC(=O)N3CCN(c4ccccn4)CC3)C2)cc1` (stereo unspecified), which max response is on record?
Answer: Its max response is -3.56% (inactive).

Question: With `O=S1(=O)C=C(SCCN2CCCC2)c2ccccc21` as the compound, how does the max response read?
Answer: The max response was 4.83% (inactive).

Question: For `C=CCN1C(=O)C2(OCCCO2)c2cccc(Cl)c21`, which max response is on record?
Answer: Its max response is 1.84% (inactive).

Question: For `O=C1C2N=NN(CC(=O)N3N=C(c4cccc5ccccc45)CC3c3ccccc3)C2C(=O)N1c1ccccc1` (stereo unspecified), which max response is on record?
Answer: Its max response is -3.29% (inactive).

Question: With `CCC(=O)Nc1cccc(NC(=O)CSc2nnc(-c3ccc(NS(C)(=O)=O)cc3)n2C)c1` as the compound, how does the max response read?
Answer: Its max response is -1.2% (inactive).

Question: For `NC(N)=Nc1nc(-c2ccccc2)c2cc(Cl)ccc2n1`, which max response is on record?
Answer: The max response was -10.2% (inactive).

Question: Which max response does the source give for `CC(=O)Cn1ncc(N2CCOCC2)c(Br)c1=O` here?
Answer: Its max response is 8.19% (inactive).

Question: With `Cc1sc2ncn(CC(=O)NCCN(C)C)c(=O)c2c1S(=O)(=O)N1CCC(C)CC1` as the compound, how does the max response read?
Answer: Its max response is 7.86% (inactive).

Question: Which max response does the source give for `CCc1ccc(Oc2coc3cc(OC(=O)c4cc5ccccc5oc4=O)ccc3c2=O)cc1` here?
Answer: The max response was 12% (inactive).

Question: With `CN(C)CCN(C(=O)C1=COCCO1)c1nc2ccc(Cl)cc2s1` as the compound, how does the max response read?
Answer: The max response was 36.4% (active).

Question: Which max response does the source give for `COc1cc(Cl)c(C)cc1NC(=O)CSc1nnc(-c2ccco2)n1CC(C)C` here?
Answer: Its max response is -3.52% (inactive).
